The structures appear in SMILES notation. Calls of active or inactive are those of the source. How the source made its calls: active means hit-call score of the fitted dose curve at least 0.9, where 1 is the maximum; inactive means score below 0.9.

Read-out in the assay: Intercellular Adhesion Molecule 1 (ICAM1), ICAM1 (gene 3383)
Nature of the assay: LTEA_HepaRG_ICAM1: Life Technologies and Expression Analysis (LTEA) Assay for Intercellular Adhesion Molecule 1 (ICAM1) using HepaRG (AID 2283507). As to conditions: mRNA level, 48 h; actives raise or lower the signal. The protocol:
LTEA_HepaRG is a cell based, multiplexed-readout assay that uses HepaRG, a human liver cell line, with measurements taken at 48 hours after chemical dosing on a 96-well plate.LTEA_HepaRG_ICAM1 is one of 102 assay component(s) measured in the LTEA HepaRG cell culture assay. It is a marker of Fibrosis.Data from the assay component LTEA_HepaRG_ICAM1 was analyzed into 1 endpoint. This assay endpoint, LTEA_HepaRG_ICAM1, was analyzed with bidirectional fitting relative to DMSO as the negative control and baseline of activity. Using a type of inducible reporter, measures of mRNA induction for gain or loss-of-signal activity can be used to understand regulation of transcription factor activity. To generalize the intended target to other relatable targets, this assay endpoint is annotated to the cell adhesion molecules intended target family, where the subfamily is Immunoglobulin CAM.
A total of 1060 chemcials from the ToxCast library were tested in eight-point concentration-response experiments. Cell culture and cytotoxicity assays were conducted at Thermo Fisher Scientific's Custom Services facility (Madison, WI). A single lot of human HepaRG cells (Thermo Fisher Scientific, Frederick, MD) was used for the cell culture experiments. 96-well format collagen type I coated plates of human HepaRG cells were prepared using established methods. Briefly, cryopreserved HepaRG cells were thawed, plated at a density of approximately 100,000 cells/well in HepaRG Thaw, Plate, and General Purpose media (HPRG770, Thermo Fisher Scientific), and incubated for 48 hours. 0.5% DMSO was selected as vehicle control to balance the requisite need of DMSO in HepaRG cultures to maintain differentiation (for example, baseline metabolism, proportions of hepatocytes vs. cholangiocytes), while enabling further hepatic receptor pathway activation (for example, PXR and CAR) in response to chemical exposure. 48 hours after plating, the culture medium was replaced with HepaRG Serum-Free Incudtion Media. Cells were exposed to each test chemical in duplicate and maintained in CO2 incubators for another 48 hours. Chemical plates were thawed to room temperature and 200x concentrations of treatment groups were prepared. 8-point conentration-reponse curves were made with the highest exposure at 100 uM, followed by half-log dilutions, all in 0.5% DMSO. Each test plate contained variouse controls, induction positive controls (1mM phenobarbital), cytotoxicity positive controls ([…] aflatoxin B1), vehicle controls (0.5% DMSO), and total lysis controls (0.5% DMSO). Cell morphology images were taken using an Essen IncuCyte FLR automated microscope, with six 96-well plates imaged in about 24 minutes. Images were captured and exported and JPEG files. Spent culture media was transfered to black-well plates for the LDH assay, and remaining media was sorted at -80 C for later use. Cells were treated with RLT buffer and frozen until shipped for gene expression analysis. Total RNA was isolated from the cell suspension in 75 uL of Buffer RLT (Qiagen, Germantown, MD 20874) by Quintiles/Expression Analysis (Durham, NC) using a custom isolation procedure. Total RNA from each plate well was transferred to a preamplification plate. Fluidigm's 96.96 Dynamic ArrayTM (Fluidigm, Amsterdam, the Netherlands) technology was used for gene expression analyses by quantitative reverse transcription polymerase chain reaction (qRT-PCR, performed by Quintiles/Expression Analysis, Durham, NC)89. Standard TaqManTM Assays (Applied Biosystems/ThermoFisher Scientific, Foster City, CA) were used to assess the expression of 93 genes selected based on their selectivity and sensitivity to important hepatic receptors known to be modulated by environmental chemicals; importance in human hepatocyte functionality; and hepatotoxicity. […]
Take `ClCC(Cl)CCl`: the outcome was inactive. With `O=C1C2(Cl)C3(Cl)C4(Cl)C(Cl)(Cl)C5(Cl)C3(Cl)C1(Cl)C5(Cl)C24Cl` (stereo unspecified), the AC50 is 91.4 µM (active). Still for that read-out and setting: to `C=C(C)C(=O)[O][Sn]([CH2]CCC)([CH2]CCC)[CH2]CCC` belongs 2.12 µM (active).

Turning to `Cn1sc(Cl)cc1=O`, the compound was called inactive. Regarding `C[C@@H]1C[C@@H]([C@H](O)CC2CC(=O)NC(=O)C2)C(=O)[C@@H](C)C1`, the AC50 was 11.9 µM (active). For the compound `CC(C)(C)c1cc(O)ccc1O`, the compound was classed as inactive. The same measure, in the same setting: for `CCCCCCCCc1ccc(O)cc1` the value was “inactive”; for `CCOP(=S)(OCC)Oc1nc(Cl)c(Cl)cc1Cl`, “inactive”.

For the compound `ClC1(Cl)C2(Cl)C3(Cl)C4(Cl)C(Cl)(Cl)C5(Cl)C3(Cl)C1(Cl)C5(Cl)C24Cl` (stereo unspecified), the call was inactive. On the same count and under the same terms, to `O=c1[nH]c(=O)[nH]c(=O)[nH]1` belongs “inactive”; to `C[C@]12CCC(=O)C[C@@H]1CC[C@@H]1[C@@H]2CC[C@]2(C)[C@@H](O)CC[C@@H]12`, “inactive”. `CC(=O)[O][Hg][c]1ccccc1`: the AC50 was 0.558 µM (active).

Take `COc1cc(-c2ccc(N)c(OC)c2)ccc1N`: the call was inactive. Consider `O=C(O)C(F)(F)C(F)(F)C(F)(F)C(F)(F)C(F)(F)C(F)(F)F`, for which the call was inactive. Regarding `CCC(C)(C)c1ccc(O)c(C(C)(C)CC)c1`, the result was inactive. In the case of `CCN1CCC2(CC1)COc1cc3c(cc12)N(C(=O)c1ccc(-c2ccc(-c4nnc(C)o4)cc2C)cc1)CC3`, the AC50 was 11.1 µM (active). Consider `O=C(O)C(F)(F)C(F)(F)C(F)(F)C(F)(F)C(F)(F)C(F)(F)C(F)(F)C(F)(F)C(F)(F)C(F)(F)F`, for which the result was inactive. For `CC(C)(c1ccccc1)c1ccc(O)c(C(C)(C)c2ccccc2)c1`, the half-maximal activity concentration (AC50) was 50 µM (active). In the case of `O=C(O)C(Cl)(Cl)Cl`, the outcome was inactive. On the same count and under the same terms, to `CC12CC1(C)C(=O)N(c1cc(Cl)cc(Cl)c1)C2=O` (stereo unspecified) belongs “inactive”. Take `CC(C)(C)CC(C)(C)c1ccc(O)cc1`: the compound was called inactive. As for `Cc1ccccc1N`, the compound was classed as inactive. On the same count and under the same terms, to `O=[N+]([O-])c1ccc(O)c([N+](=O)[O-])c1` belongs “inactive”; to `CCC(=O)C(CC(C)N(C)C)(c1ccccc1)c1ccccc1` (stereo unspecified), “inactive”. Regarding `NC(=O)O`, the outcome was inactive.

With `O=C(Nc1ccc2[nH]ccc2c1)c1cc2cc(F)ccc2n1Cc1cccc(F)c1`, the concentration at half-maximal activity (AC50) is 12.6 µM (active). As for `CCOP(=S)(OCC)SCSP(=S)(OCC)OCC`, the result was inactive.

Regarding `Oc1cccc2cccnc12`, the outcome was inactive. Take `CN(C)N=O`: the result was inactive. On the same count and under the same terms, for `C=CC(=O)OCCCCCC(C)C` the value was “inactive”; for `CC(C)(OO)c1ccccc1`, “inactive”.

The values are drawn from PubChem BioAssay (EPA / NIEHS).
